What all share (experiment): NCI-60 one-dose screen, 48 h (100 = growth as untreated, 0 = no growth, -100 = all killed)
One experiment has as its system NCI-H23 lung. The following applies: 10 µM unless noted.
A further experiment relates to NCI-H226 lung. To be noted: 10 µM unless noted.
In a further experiment the test system is NCI-H322M lung. The following applies: 10 µM unless noted.
The next experiment deals with NCI-H460 lung. To be noted: 10 µM unless noted.
The subject of a further experiment is HOP-92 NSCLC. To be noted: 10 µM.
The test system of the next experiment is NCI-H522 lung. To be noted: 10 µM.
The subject of another experiment is A549/ATCC NSCLC. The following applies: 10 µM unless noted.
The test system of the next experiment is COLO 205 colon. The following applies: 10 µM unless noted.
The subject of a further experiment is 786-0 renal. To be noted: 10 µM unless noted.

The panel holds about 83,000 compounds, 20% with a hit somewhere; the sample as a whole holds those more often.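 Note: values are percent growth. 100 is the growth of untreated cells, values between 100 and 0 indicate rising inhibition; between -100 and 0 indicates cell death.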 A number with no mark means an inactive call. Activity calls are given as the source filed them. How the source made its calls: active means growth percent below 10; inactive means the rest.

For `COc1ccc(NC(=O)/C=C(C)/C=C/C=C(C)/C=C/C2=C(C)CCCC2(C)C)cc1`, the growth with NCI-H23 lung was 93.4%; in the experiment with NCI-H226 lung it was 78.2%; in the experiment with NCI-H322M lung, 90.8%; in the experiment on NCI-H460 lung, 30.6%; in the experiment on HOP-92 NSCLC it was 62%; with NCI-H522 lung it was 51.7%. In addition, the growth is 39.9% in the experiment with A549/ATCC NSCLC and 33% in the experiment with COLO 205 colon.

As for `Cc1c(CN(C)C)cc(C(C)C)cc1C(C)C`, the growth is 102% with NCI-H23 lung; 93.5% in the experiment on NCI-H226 lung; 129% with NCI-H322M lung; 111% in the experiment with NCI-H460 lung; 129% in the experiment on HOP-92 NSCLC; 85% in the experiment with NCI-H522 lung. In addition, the growth was 101% with A549/ATCC NSCLC, 103% in the experiment on 786-0 renal and 131% in the experiment with COLO 205 colon.

In the case of `Cc1ccnc2c(NC(C)CCCN)cc(O)c(O)c12` (stereo not drawn), the growth in the experiment on NCI-H23 lung was 40.4%; in the experiment on NCI-H226 lung it was 111%; with NCI-H322M lung it was 75.3%; in the experiment with NCI-H460 lung, 115%; with HOP-92 NSCLC, 47.6%; in the experiment with NCI-H522 lung, 12.6%. Moreover, the growth was 94.7% in the experiment on A549/ATCC NSCLC, 95.1% in the experiment with 786-0 renal and 77.8% with COLO 205 colon.

As to `CCn1cc(C(=O)O)c(=O)c2cc(F)c(N3CCN(S(=O)(=O)c4ccc(Cl)cc4)CC3)cc21`, the growth is -7.07% (active) in the experiment on NCI-H23 lung; 60.1% with NCI-H226 lung; 45.9% in the experiment on NCI-H322M lung; 5.92% (active) in the experiment with NCI-H460 lung; -4.17% (active) in the experiment with HOP-92 NSCLC; 8.39% (active) in the experiment with NCI-H522 lung. Moreover, the values for the growth with A549/ATCC NSCLC, in the experiment with 786-0 renal and in the experiment with COLO 205 colon were 14.6%, 23.7% and 12.1%, respectively.

On to `CCOC(=O)C1=NN(c2ccccc2)C2=NC(=O)/C(=C\c3cn(-c4ccccc4)nc3-c3cc4ccccc4o3)C(=O)N12`, for which the growth in the experiment on NCI-H23 lung is 95.4%; with NCI-H226 lung, 84.7%; with NCI-H322M lung, 89.6%; with NCI-H460 lung, 97%; in the experiment with HOP-92 NSCLC, 63.5%; in the experiment on NCI-H522 lung, 89.5%. Moreover, the growth was 96.8% with A549/ATCC NSCLC, 99.9% in the experiment on 786-0 renal and 109% in the experiment with COLO 205 colon.

Consider `C=CCSc1nnc(COc2ccc3c(C)c(Cc4ccccc4)c(=O)oc3c2C)o1`, for which the growth with NCI-H23 lung was 102%; in the experiment on NCI-H226 lung it was 95%; with NCI-H322M lung, 99.2%; with NCI-H460 lung, 103%; in the experiment on HOP-92 NSCLC, 100%; in the experiment on NCI-H522 lung it was 81.8%. Further, the growth is 101% in the experiment with A549/ATCC NSCLC, 102% in the experiment on 786-0 renal and 117% with COLO 205 colon.

On to `COC(=O)c1ccc2[nH]c(O)c(C(=Nc3ccc(N(C)C(=O)CN4CCN(C)CC4)cc3)c3ccc([N+](=O)[O-])cc3)c2c1`, for which the growth in the experiment on NCI-H23 lung was 57.3%; with NCI-H226 lung, 55.8%; in the experiment on NCI-H322M lung, 41.9%; in the experiment with NCI-H460 lung, 48.5%; in the experiment on HOP-92 NSCLC, 63.6%; with NCI-H522 lung, 34.3%. For the same molecule, the figures for the growth with A549/ATCC NSCLC, with 786-0 renal and in the experiment with COLO 205 colon were 72.8%, 33.1% and 43.8%, respectively.

With `O=C(NCCNCCO)c1cc([N+](=O)[O-])cc([N+](=O)[O-])c1O`, the growth in the experiment on NCI-H23 lung was 103%; with NCI-H226 lung, 97.7%; with NCI-H322M lung, 103%; in the experiment with NCI-H460 lung, 104%; in the experiment with HOP-92 NSCLC it was 93.9%; in the experiment with NCI-H522 lung it was 91.9%. In addition, the growth is 100% with A549/ATCC NSCLC, 104% in the experiment on 786-0 renal and 110% with COLO 205 colon.

In the case of `Oc1ccccc1/C=N/N=C\c1ccccc1Cl`, the growth in the experiment on NCI-H23 lung is 88.3%; in the experiment with NCI-H226 lung, 76.8%; with NCI-H322M lung it was 97.6%; in the experiment with NCI-H460 lung, 99%; in the experiment on HOP-92 NSCLC, 77.5%; in the experiment with NCI-H522 lung, 92.3%. In addition, the growth with A549/ATCC NSCLC is 101%; in the experiment on 786-0 renal it was 100%; with COLO 205 colon, 109%.

On to `c1ccc(-c2cn3ccnc3c(-c3ccc4ncn(C5CCCCC5)c4c3)n2)cc1`, for which the growth with NCI-H23 lung was 54.7%; with NCI-H226 lung, 66.1%; in the experiment on NCI-H322M lung, 94.8%; in the experiment with NCI-H460 lung it was 62.2%; with HOP-92 NSCLC, 46.3%; in the experiment on NCI-H522 lung, 41.9%. The growth is 66.7% with A549/ATCC NSCLC, 63.2% in the experiment with 786-0 renal and 79.3% with COLO 205 colon.

Consider `CCOC(=O)C1CCCN1C(=O)C1(NC(C)=O)CCCC1` (stereo not drawn), for which the growth in the experiment on NCI-H23 lung is 100%; in the experiment on NCI-H226 lung, 104%; in the experiment on NCI-H322M lung it was 91.3%; in the experiment on NCI-H460 lung, 98.2%; in the experiment on HOP-92 NSCLC, 84.7%; in the experiment with NCI-H522 lung it was 107%. Also, the values for the growth in the experiment on A549/ATCC NSCLC, with 786-0 renal and in the experiment on COLO 205 colon were 101%, 102% and 105%, respectively.

Take `COC(=O)c1ccc2[nH]c(O)c(C(=Nc3ccc(N(C)C(=O)CN4CCN(C)CC4)cc3)c3ccc(N)cc3)c2c1`: the growth was 70% in the experiment on NCI-H23 lung; 56.5% in the experiment on NCI-H226 lung; 77.4% with NCI-H322M lung; 105% with NCI-H460 lung; 78.3% in the experiment with HOP-92 NSCLC; 75.5% in the experiment on NCI-H522 lung. The results for the growth in the experiment on A549/ATCC NSCLC, with 786-0 renal and with COLO 205 colon were 111%, 63.9% and 41.4%, respectively.

Consider `O=C(/C=C/c1c[nH]c2ccccc12)c1cc2ccccc2o1`, for which the growth in the experiment on NCI-H23 lung is 97.2%; with NCI-H226 lung, 100%; with NCI-H322M lung, 99.7%; in the experiment on NCI-H460 lung, 107%; in the experiment on HOP-92 NSCLC it was 83.2%; in the experiment with NCI-H522 lung, 79.8%. The growth in the experiment with A549/ATCC NSCLC is 89.5%; in the experiment with 786-0 renal, 86.6%; in the experiment with COLO 205 colon, 130%.

As to `COc1ccc(-n2nnnc2-c2cn[nH]c2C(F)(F)F)cc1`, the growth was 128% in the experiment with NCI-H23 lung; 91% in the experiment on NCI-H226 lung; 105% in the experiment on NCI-H322M lung; 110% in the experiment with NCI-H460 lung; 91.8% in the experiment with HOP-92 NSCLC; 79.3% in the experiment on NCI-H522 lung. The growth in the experiment on A549/ATCC NSCLC was 104%; in the experiment on 786-0 renal, 106%; in the experiment with COLO 205 colon it was 96.8%.

On to `O=c1[nH]c(=S)[nH]c(O)c1/C=C1\C=Nc2ccccc21`, for which the growth in the experiment with NCI-H23 lung was 82.5%; in the experiment on NCI-H226 lung, 90.5%; in the experiment on NCI-H322M lung it was 110%; with NCI-H460 lung, 79.5%; in the experiment on HOP-92 NSCLC, 54.2%; in the experiment on NCI-H522 lung, 91.5%. Also, the growth in the experiment with 786-0 renal was 107%; in the experiment on COLO 205 colon it was 78.8%.

As to `CCC(CCCN1C(=O)c2ccccc2C1=O)Nc1cc(OC)cc2c(C)ccnc12` (stereo not drawn), the growth with NCI-H23 lung is 117%; with NCI-H226 lung, 88.2%; in the experiment with NCI-H322M lung, 104%; in the experiment on HOP-92 NSCLC it was 72.4%; in the experiment with NCI-H522 lung, 91.8%; in the experiment on A549/ATCC NSCLC, 103%. Moreover, the growth is 95.9% with 786-0 renal and 104% with COLO 205 colon.

Turning to `COc1cc2ncnc(-n3ncc4cc(NC(=O)Nc5ccccc5)ccc43)c2cc1OC`, the growth in the experiment on NCI-H23 lung is 3.14% (active); in the experiment on NCI-H226 lung it was -13.9% (active); in the experiment with NCI-H322M lung it was 30.9%; in the experiment on HOP-92 NSCLC it was -20.3% (active); with NCI-H522 lung it was 19.9%; in the experiment with A549/ATCC NSCLC it was 24.1%. Further, the growth in the experiment with 786-0 renal was 28%.

Values taken from PubChem BioAssay (NCI).
